# Activity calls are given as the source filed them. Rule for the calls: active = hit-call score of the fitted dose curve at least 0.9, where 1 is the maximum; inactive = score below 0.9.
# Read-out: Plasminogen activator inhibitor-1 (PAI1), SERPINE1 (gene 5054)
# Experiment: BSK_MyoF_PAI1: BioMAP Diversity Plus: MyoF Assay for Plasminogen activator inhibitor-1 (PAI1) Biomarker Activity (AID 2284256)
# Conditions: primary human lung fibroblasts
# Experimental: BSK_MyoF is a cell-based, multiplexed-readout assay that uses lung fibroblasts, […], with measurements taken at 24 hours after chemical dosing in a microplate: 96-well plate.BSK_MyoF_PAI1 is an assay component measured in the BSK_MyoF assay. It measures PAI-1 antibody related to regulation of gene expression using ELISA technology.Data from the assay component BSK_MyoF_PAI1 was analyzed at the endpoint, BSK_MyoF_PAI1, in the positive analysis fitting direction relative to DMSO as the negative control and baseline of activity. Using a type of binding reporter, gain or loss-of-signal activity can be used to understand protein changes. To generalize the intended target to other relatable targets, this assay endpoint is annotated to the 'cytokine' intended target family, where the subfamily is 'plasmogen activator inhibitor'.
# The levels of cell surface (or secreted, indicated by the prefix "s") biomarker endpoints were measured by ELISA. Overt cytotoxicity to cells in confluent adherent cultures (all systems other than the BT system) was assessed by measuring total protein levels using sulforhodamine B (SRB) staining in parallel cultures at the time of biomarker measurements, indicated as SRB endpoints. For proliferation assays for adherent cell types, individual cell types are cultured at sub-confluence and relative cell numbers quantified by SRB staining at time points optimized for each system (48 h: 3C and CASM3C systems; 72 h: BT and HDF3CGF systems; 96 h: SAg system). SRB was performed by staining cells with 0.1% SRB after fixation with 10% TCA and reading wells at 560 nm.Viability and proliferation of PBMC (T cells) was quantified by Alamar Blue reduction for the SAg and BT systems. For PBMC viability (referred to as PBMC Cytotoxicity within the assay endpoint names), cells were plated (75,000/well in a 96-well plate) and then chemical samples added for 1 h before addition of activators, SEB and TSST-1 (20 ng/mL final concentration each). Cells were incubated for 90 h. Then, Alamar Blue (20 uL/well) (Invitrogen, Cat DAL1100) was added for 6 h, and the plates were read with a fluorescence microplate reader at 546/580 nm (excitation/emission). For PBMC proliferation, cells were plated and activated as above but incubated for only 16 h prior to addition of Alamar Blue. Plates were read after 6 h.
SMILES,outcome,AC50
Sc1nc2ccccc2s1,inactive,
CCCCCCCCCCC1CO1 (stereo not given),,29 µM (active)
CCCCCCCCCC/C=C/C1CC(=O)OC1=O (stereo not given),inactive,
O=C(C(=O)c1ccccc1)c1ccccc1,inactive,
CC(C)CC(=O)CC(C)CC(C)C (stereo not given),inactive,
COC(=O)/C=C\C(=O)OC,inactive,
CN(C)c1ccc(C(c2ccccc2)c2ccc(N(C)C)cc2)cc1,inactive,
Oc1cccc2ccccc12,inactive,
OC(C(F)(F)F)(C(F)(F)F)C(O)(C(F)(F)F)C(F)(F)F,,53.5 µM (active)
Cc1cccnc1,inactive,
Cc1cc(-n2nc3ccc(Cl)cc3n2)c(O)c(C(C)(C)C)c1,inactive,
CN(C)CCC(c1ccc(Cl)cc1)c1ccccn1 (stereo not given),inactive,
CCCCCCC(O)CCCCCCCCCCC(=O)OC (stereo not given),inactive,
CCCCCCCCCCCCCCCCCC[N+](C)(C)C,,3.36 µM (active)
CC[N+](CC)(CC(=O)Nc1c(C)cccc1C)Cc1ccccc1,inactive,

# — PubChem BioAssay (EPA / NIEHS)
